Screens deposited in PubChem BioAssay by several laboratories.
Mdm2-MdmX inh: disrupts the human Mdm2-MdmX interaction; O15151+Q00987; SaOS-2 split-luciferase Mdm2/MdmX complementation, luminescence; inhibition, % at 8 µM; hit rate 3% among 330,000;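 active = inhibition of at least 50% at 8 µM in the primary screen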
CSC inhib: blocks cancer stem cells. hit rate 1.1% among 300,000. inhibition, % at 7.5 µM. cancer stem cell-like cells viability, luminescence. AID 2717; in the data active = inhibition above about 75%; tested in HMLE shEcad cells
Gli-Sufu antag: Gli-Sufu pathway antagonism. inhibition, % at 5 µM. Sufu-KO-LIGHT fibroblasts, Gli luciferase reporter luminescence. hit rate 0.74% among 340,000;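 active = inhibition above about 55%, limit read from the data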;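 also: 0% = DMSO-treated cells and 100% = wells with medium but no cells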
697 NFkB inh: lowers PMA/ionomycin-induced NF-kB signal in 697 B cells; inhibition, % at 4 µM; hit rate 0.33% among 330,000; 697 B-cell NF-kB luciferase reporter, 16 h; in the data active = inhibition above about 35%
Beta apoptosis: beta cell apoptosis inhibition | INS-1E cytokine-induced death, ATP luminescence, 48 h; percent of positive-control rescue, neutral wells zero | protection from apoptosis, % (test concentration not listed) | hit rate 0.8% among 300,000 | AID 435005;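 active = Every replicate reaches about 75%, or at least half do and their mean reaches it too, limit read from the data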;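 also: 0% = cytokine-treated negative control wells and 100% = positive control rescue; higher means more ATP so stronger rescue from cytokine killing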
Jurkat NFkB inh: inhibitors of the PMA/ionomycin-induced NF-kB reporter in Jurkat cells; hit rate 0.53% among 330,000; inhibition, % at 4 µM; PMA/ionomycin-induced NF-kB luciferase reporter, luminescence; AID 435003; in the data active = inhibition above about 50%
Mdm2 MdmX conf: human Mdm2/MdmX binding inhibition, confirmed; shares compounds with Mdm2-MdmX inh; luminescent assay; inhibition, % at 8 µM; hit rate 55% among 10,000; AID 489028; in the data active = inhibition above about 40%
Full FLuc ctr: counter-screen for Mdm2/MdmX inhibitors: full-length luciferase; shares compounds with Mdm2-MdmX inh; SaOS-2 full-length luciferase counterscreen, luminescence; inhibition, % at 8 µM; hit rate 77% among 6,200; AID 504607;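 active = mean inhibition at 8 µM reaching about 37%, which flags the compound as non-specific, limit read from the data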;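 also: p53-null SaOS-2 cells with luciferase driven by a doxycycline-inducible promoter; compound on cells about two nights before reading with doxycycline added after day one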
* = called active by the depositor; u = inconclusive; x = no result shown. Rows were chosen to be rich in hits. Some 4.5% of all compounds tested hit in one or more screens of this group.

SMILES	Mdm2-MdmX inh	CSC inhib	Gli-Sufu antag	697 NFkB inh	Beta apoptosis	Jurkat NFkB inh	Mdm2 MdmX conf	others
COC(=O)[C@]1(C)N[C@H](CN(C)C(=O)c2ccccc2)[C@@H]2C(=O)N(C)C(=O)[C@@H]21	4	-13	1	15	-6	1	x
Cc1cccc2sc(N(CCN3CCOCC3)C(=O)CCS(=O)(=O)c3ccccc3)nc12	69*	2	8	-11	x	1	46*	Full FLuc ctr=68*
COc1ccccc1NC(=O)c1cc([N+](=O)[O-])ccc1N1CCOCC1	14	-7	13	14	3	16	x
Cc1[nH]nc(N=Cc2c(O)n(C)c(=O)n(C)c2=O)c1-c1ccccc1	8	-7	0	2	-5	-1	x
CCc1noc(C)c1C(=O)OCC(=O)Nc1c(F)cccc1F	0	-8	1	11	2	3	x
CCOc1ccccc1/C=N/Nc1ccccc1[N+](=O)[O-]	-55	-1	-21	-25	4	-41	x
CC(=O)c1ccc(N2CCN(C(=O)c3noc4c3CSc3ccccc3-4)CC2)cc1	51*	-4	7	-22	4	7	-12
O=C(Nc1nc(-c2ccccn2)cs1)c1ncc(Cl)c(Cl)c1Cl	74*	-12	5	-15	16	-16	35
CCOc1ccccc1CN1CCC(CO)(CCOc2ccccc2)CC1	-16	2	17	6	1	17	x
CSC1=NC(C)(C)C=C(/C=C/c2ccc(Cl)cc2)N1	54*	18	9	2	-3	2	10
CN(C(=O)COC(=O)c1cc(S(=O)(=O)N2CCCCC2)ccc1Cl)c1ccccc1	15	x	6	27	6	-1	x
Cc1cc(C)cc(NC(=O)CN2CCC(C(=O)c3ccccc3)CC2)c1	15	16	21	10	-8	8	x
COc1ccc(CN(C)C(=O)c2ccc(OCC(=O)Nc3cccc(C(F)(F)F)c3)c(OC)c2)c(OC)c1	13	9	10	-28	12	34	x
CSCCC(NC(=O)COc1ccccc1)C(=O)NCCOc1ccccc1 (stereo not given)	20	-6	-6	-9	5	-24	x
CC(C)N(C(=O)[C@H]1C[C@H](CC(=O)NCC23CC4CC(CC(C4)C2)C3)C(=O)N2CCc3c([nH]c4cc(-c5ccco5)ccc34)[C@]12C)C(C)C	70*	x	-3	1	x	x	3
O=Nc1c(O)n(Cc2ccc(Cl)cc2)c2ccccc12	51*	29	4	25	1	-1	34
Nc1cccc(-c2nc3ccccc3s2)c1	-156	9	-102	-128	-3	-102	x
Brc1ccc(N=Nc2ccc3ccccc3n2)cc1	79*	31	-27	-127	x	47	72*	Full FLuc ctr=48*
CCC(C)C(NC(=O)OCc1ccccc1)C(=O)NC(Cc1ccc(O)cc1)C(=O)OC (stereo not given)	22	-4	x	10	-2	12	x
Cc1ncc(CO)c2c1Oc1nc(-c3ccccc3)nc(SCC(=O)Nc3cccc(O)c3)c1C2	51*	68	0	20	3	6	-2
O=C(CSc1ccc(-c2ccccn2)nn1)Nc1ccc(F)c(F)c1	67*	4	22	3	2	34	43*	Full FLuc ctr=55*
c1cc2c(cc1C1CCCCC1)c1c3n2CCCNC3CCC1 (stereo not given)	98*	7	14	12	18	6	48*	Full FLuc ctr=2
c1csc(-c2noc(CN3CCc4sccc4C3)n2)c1	1	0	-7	-1	6	-8	x
COc1ccccc1C(=O)Nc1nc2ccc(S(C)(=O)=O)cc2s1	53*	0	-39	-7	7	-50	-6
Cc1cnc(CN(C)C(=O)CC2C(=O)NCCN2CCCc2ccccc2)[nH]1 (stereo not given)	25	-2	-1	2	-3	8	x
CCN(CC)S(=O)(=O)c1cc(NC(=O)Cn2ncc(Cl)c(Cl)c2=O)ccc1C	100*	u	2	-10	-15	7	100*	Full FLuc ctr=50*
